AHR act: activates the human aryl hydrocarbon receptor | AHR-responsive luciferase reporter cells, luminescence | activation, % at 5 µM | 320,000 compounds, 2.5% hits | AID 2796; in the data active = activation above about 47%;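 note: 0% = vehicle wells and 100% = reference agonist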
Target sequence (P35869 whole entry, looked up): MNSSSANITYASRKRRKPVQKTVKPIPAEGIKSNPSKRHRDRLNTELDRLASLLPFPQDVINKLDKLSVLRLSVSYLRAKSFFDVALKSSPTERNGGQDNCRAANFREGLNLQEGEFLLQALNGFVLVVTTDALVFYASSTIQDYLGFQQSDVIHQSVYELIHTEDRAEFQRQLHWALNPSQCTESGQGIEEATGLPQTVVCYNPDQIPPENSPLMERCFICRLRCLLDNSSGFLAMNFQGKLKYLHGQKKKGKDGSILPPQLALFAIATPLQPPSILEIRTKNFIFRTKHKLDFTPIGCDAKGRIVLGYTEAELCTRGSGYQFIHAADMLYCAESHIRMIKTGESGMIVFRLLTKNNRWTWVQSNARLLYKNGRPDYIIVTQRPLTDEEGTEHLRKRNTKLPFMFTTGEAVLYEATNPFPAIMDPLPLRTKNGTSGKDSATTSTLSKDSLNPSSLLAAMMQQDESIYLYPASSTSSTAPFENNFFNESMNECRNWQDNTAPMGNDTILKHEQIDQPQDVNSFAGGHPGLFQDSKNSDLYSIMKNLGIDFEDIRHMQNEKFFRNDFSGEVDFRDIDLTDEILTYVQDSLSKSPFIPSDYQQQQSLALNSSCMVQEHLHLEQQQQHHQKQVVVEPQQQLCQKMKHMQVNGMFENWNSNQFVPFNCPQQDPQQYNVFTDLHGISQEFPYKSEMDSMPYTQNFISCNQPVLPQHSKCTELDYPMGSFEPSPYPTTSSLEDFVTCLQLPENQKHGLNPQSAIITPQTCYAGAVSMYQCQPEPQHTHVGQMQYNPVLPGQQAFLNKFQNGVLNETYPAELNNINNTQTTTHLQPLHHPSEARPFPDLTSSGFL
VLA-4 inh: inhibition in a human VLA-4 binding assay; VLA-4 expressing cells, ligand binding flow cytometry; inhibition, % (about 7 µM as worked out from the volumes in the protocol); 330,000 compounds, 0.2% hits; in the data active = inhibition above about 50%
Mot1-301 SUMO: inhibitors of SUMOylation pathway: yeast Mot1-301 growth rescue; S. cerevisiae Mot1-301 growth rescue, ATP luminescence, 38.5C; percent above DMSO median, 100 means doubled; growth rescue, % at 18.8 µM; 320,000 compounds, 1% hits;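 active = every valid replicate shows activation above 250% relative to neutral control wells; inactive = the rest, any valid replicate at or below 250%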;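 note: OY570 slx delta 5 strain wells were the positive control but not used for scaling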
ALR H2O2 inh: blocks human ALR sulfhydryl oxidase activity | P55789 | purified ALR, DTT oxidation, H2O2 HRP-luminol luminescence | inhibition, % (no concentration beside the values) | 290,000 compounds, 3.8% hits | AID 485317;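 active = mean replicate inhibition above about 79%, with every replicate also reaching it, limit read from the data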
Bfl-1 A1 inh: inhibitors of the anti-apoptotic protein A1, read as caspase activation; 330,000 compounds, 0.066% hits; AID 2462; caspase activation, % (no concentration beside the values); MEF A1-2A-BIM cells, Caspase-Glo 3/7 luminescence, 3 h; percent of clofoctol response, vehicle zero;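 active = over half of replicate activation scores above 10%, or exactly half above 10 with the replicate mean above 10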
Efflux pump mplx: antifungal efflux pump inhibition, Nile Red retention. S. cerevisiae Candida pump triplex. inhibition, % at 10 µM. 330,000 compounds, 0.44% hits. AID 485275;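 active = plate passing quality check with inhibition over a set limit, or well fluorescence over plate mean plus 4 SD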;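 note: Nile Red retained in pooled yeast measured as flow cytometry median fluorescence; 0% = buffer negative control and 100% = Enniatin B positive control; higher means more Nile Red kept so more efflux inhibition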
* marks the source's active call; other numbers are inactive results; ? = inconclusive; nt = no result given. Only some compounds are listed: those with a hit (about 7.2% of all), similar ones and a draw of the others.

SMILES	AHR act	VLA-4 inh	Mot1-301 SUMO	ALR H2O2 inh	Bfl-1 A1 inh	Efflux pump mplx
COn1c(=O)c(-c2ccc(Cl)cc2)[n+]([O-])c2ccccc21	71.8*	1.2	341.8	-12.2	-0.1	0.1
COCCn1c(SCC(=O)c2cccc(OC)c2)nnc1-c1ccco1	1.6	-5.5	-9.9	93.0*	0.4	0.0
CCn1ncc([N+](=O)[O-])c1C(=O)N1CCc2ccccc2C1	3.9	10.4	-4.8	-1.8	0.6	-0.1
CCOc1ccc(Nc2nc3c(C)cccc3cc2C#N)cc1	50.1*	-34.2	-0.3	-5.8	0.0	0.1
CC(NS(C)(=O)=O)C(c1cccs1)N1CCN(c2ccc(F)cc2)CC1 (stereo not drawn)	3.6	3.7	32.7	98.2*	-0.2	0.0
O=C(Nc1ccc(F)c(F)c1)c1cnc(-c2ccccc2)nc1-c1ccccc1	65.3*	6.1	0.4	-5.8	0.8	0.0
NS(=O)(=O)c1ccc(CNC(=O)CCCSc2ccccc2)cc1	0.5	18.6	9.5	-12.6	0.1	0.4
COc1ccc(OC)c(C2C(C(=O)c3ccco3)=C(O)C(=O)N2Cc2cccnc2)c1 (stereo not drawn)	-1.3	8.0	-13.3	-2.4	0.2	0.3
Cc1ccn2cc(-c3ccc(O)c(O)c3)nc2c1	6.9	22.9	3.1	99.0*	-6.0	0.1
CCCC(=O)Nc1nc(C)c(-c2csc(Nc3ccccc3C)n2)s1	15.1	-31.6	-12.1	?	0.8	-0.1
Cc1ccccc1C(=O)Nc1c(C(=O)N2CCN(C)CC2)cnn1-c1ccccc1	8.1	9.3	-14.7	nt	0.4	4.4
CCN(CC(=O)NC1CCS(=O)(=O)C1)S(=O)(=O)c1ccc(Br)cc1 (stereo not drawn)	0.2	-4.0	-2.8	0.1	-0.4	0.0
Cn1c(CNc2ccc(Cl)cc2)nnc1SCC#N	59.0*	-6.2	-13.4	nt	0.3	-0.1
CCOc1ccc(C(=O)NCC(=O)NCCCn2nc(C)cc2C)cc1OCC	0.1	7.6	18.5	-0.9	0.2	-1.2
CCOc1ccccc1NC(=O)CN(C)S(=O)(=O)c1cnc[nH]1	-1.7	3.5	-12.0	-1.8	-0.4	0.2
O=C(NCCc1c[nH]c2ccccc12)C(=O)Nc1cc2c3c(c1)CC(=O)N3CCC2	3.1	24.5	-8.7	-4.8	0.1	0.0
COCC(=O)Nc1cc(Cl)ccc1C(F)(F)F	-0.8	15.5	11.6	-6.7	-0.5	-0.1
COC(=O)c1ccc(/C=N/NC(=S)NCCN2CCOCC2)cc1	15.6	3.4	-1.2	0.4	0.3	0.2
CC12CCC(=O)N1C(C(=O)Nc1cc(Cl)ccc1N1CCCC1)CS2 (stereo not drawn)	2.0	11.4	-0.1	86.2*	-0.1	0.1
COCc1cc(C)nc(OCC(=O)N/N=C/c2ccc(OC)c(OC)c2)c1C#N	63.1*	5.7	-10.5	1.2	1.3	0.0
O=[N+]([O-])c1cccc(-c2nc(-c3ccccc3)no2)c1	57.6*	4.2	6.8	-3.0	-4.9	-0.1
CCOC(=O)c1[nH]cnc1C(=O)Nc1cccc(Cl)c1	0.9	3.3	-17.9	-15.3	0.1	-0.2
Cc1sc2nc(SCC(=O)N3CCOCC3)[nH]c(=O)c2c1-c1ccccc1	48.6*	-0.9	11.2	-5.2	0.0	-0.4
O=C(NCCN1CCOCC1)c1ccc2c(c1)N(Cc1ccccc1)CCS2	8.4	6.1	126.0	99.5*	-0.9	0.7
Clc1ccc(CSc2nnc(-c3ccccn3)n2Cc2ccco2)c(Cl)c1	1.4	-4.7	3.1	4.1	-0.1	-0.3
SMILES	AHR act	VLA-4 inh	Mot1-301 SUMO	ALR H2O2 inh	Bfl-1 A1 inh	Efflux pump mplx
O=C(N/N=C\c1ccc(Cl)s1)c1ccc(Cn2cccn2)o1	73.0*	-1.1	-1.8	-1.5	0.8	-0.1
Clc1ccc(-c2nnnn2-c2ccc(Cl)cc2)cc1	7.4	20.7	28.7	-0.7	-0.2	0.1
Cc1ccc(C(=O)Nc2nc3ccc(S(C)(=O)=O)cc3s2)s1	0.7	10.1	2.2	-2.4	-4.3	0.1
COc1ccc2sc(-c3ccccc3OC)c(-c3ccc4c(c3)OCCO4)c2c1	13.0	-0.3	-6.7	-3.2	1.2	-0.3
Cc1ccc(CN2CCSc3ccc(C(=O)NC4CCN(Cc5ccccc5)CC4)cc32)cc1	20.5	7.0	-4.3	26.9	-0.5	0.2
CC(C)CNS(=O)(=O)c1cc2c3c(c1)CC(=O)N3CCC2	-0.4	-1.9	18.9	nt	0.9	-0.2
CCOC(=O)Nc1sc2nc(C)cc(C)c2c1-n1cccc1	69.9*	0.7	7.8	-5.8	-0.2	0.1
CCN(CCO)c1ccc(NC(=S)Nc2cccc(S(=O)(=O)N(C)C)c2)cc1	5.1	-2.0	8.7	98.9*	-0.1	0.0
CCOC(=O)c1ccc(NC(=O)c2cc(OC)c(OC)c(OC)c2Br)cc1	-1.2	6.0	54.5	-16.9	0.8	0.1
Oc1cccc(C=Nc2cccc3ccccc23)c1O	50.8*	-22.2	-19.0	nt	1.0	-0.1
Cc1csc(NC(=O)c2ccc(C)o2)n1	17.4	9.0	5.6	45.5	-2.9	1.3
Cc1c(OC(C)C(=O)NCc2ccncc2)ccc2c3c(c(=O)oc12)CCC3 (stereo not drawn)	-3.6	18.9	16.7	16.5	-0.3	0.0
COc1cc(C#Cc2c(-c3ccccc3)n(C)c3ccccc23)cc(OC)c1	35.2	24.5	3.0	-4.5	1.9	0.0
CCCC1COC(Cn2cncn2)(c2ccc(C)cc2)O1 (stereo not drawn)	0.2	-3.5	281.1*	nt	0.4	0.0
CN(C)/C=N/c1nccc(-c2cccs2)n1	-3.3	2.4	-1.1	nt	-0.3	-0.1
COc1ccc(-c2nc(CSCC(=O)N3CCC(C(N)=O)CC3)c(C)o2)cc1OC	0.1	-5.2	-11.1	98.6*	0.6	-0.2
O=C(NCCc1ccccc1Cl)c1ccc2nc3ccccc3c(=O)n2c1	0.7	-22.3	48.1	nt	0.3	0.0
Cc1cc(C)cc(NC(=S)NCCN(C2CCCCC2)C2CCCC2)c1	6.4	8.8	430.2*	-7.6	0.1	0.0
NS(=O)(=O)c1ccc(N/N=C/c2ccc3c(c2)OCO3)c([N+](=O)[O-])c1	113.9*	-1.2	-7.3	-6.0	-3.7	0.1
Cc1ccc(S(=O)(=O)NCCOC(=O)Nc2sc(=S)n(C)c2C)cc1	-3.6	0.5	63.2	50.6	0.7	0.0
Cc1ccc(C(=O)Nc2nnc(Cc3ccccc3)s2)cc1	3.6	8.6	-8.9	1.4	0.0	-0.1
CCC(=O)Nc1cc2nn(-c3ccccc3)nc2cc1Cl	50.7*	-8.2	565.3	6.4	-8.8	-0.1
C(/CCc1ccccc1)=N\Nc1nc2ccccc2[nH]1	45.4	4.7	-8.7	98.2*	-1.3	0.1
Cn1c2ccccc2c(=O)c2c(=O)n(C3CCCCC3)c(-c3ccco3)nc21	4.4	14.5	579.9*	0.7	0.4	0.7

High-throughput results as filed in PubChem BioAssay.
